The source of these data is PubChem BioAssay (EPA / NIEHS).

Calls of active or inactive are those of the source. The calls were made as follows: active = hit-call score of the fitted dose curve at least 0.9, where 1 is the maximum; inactive = score below 0.9.

The nature of the assay: APR_HepG2_MitoticArrest_24hr: Apredica 24-hour HepG2 Assay for Mitotic Arrest (AID 2282910). Conditions: high-content imaging, actives raise or lower the signal. On the procedure: APR_HepG2_24hr is a cell-based, multiplexed-readout assay that uses HepG2, a human liver cell line, with measurements taken at 24 hours after chemical dosing in a 384-well plate.APR_HepG2_MitoticArrest_24hr is one of 10 assay component(s) measured or calculated from the APR_HepG2_24hr assay. It is designed to make measurements of cell phenotype, a form of morphology reporter, as detected with fluorescence intensity signals by HCS Fluorescent Imaging technology.Data from the assay component APR_HepG2_MitoticArrest_24hr was analyzed into 1 assay endpoint. This assay endpoint, APR_HepG2_MitoticArrest_24hr, was analyzed with bidirectional fitting relative to DMSO as the negative control and baseline of activity. Using a type of morphology reporter, measures of protein for gain or loss-of-signal activity can be used to understand the signaling at the pathway-level as they relate to the gene . Furthermore, this assay endpoint can be referred to as a primary readout, because this assay has produced multiple assay endpoints where this one serves a signaling function. To generalize the intended target to other relatable targets, this assay endpoint is annotated to the cell cycle intended target family, where the subfamily is arrest.
Cells were treated with dimethyl sulfoxide (DMSO) as a solvent control at a final concentration of 0.5% v/v or with compounds in DMSO with a resulting final DMSO concentration of 0.5% v/v. Compound treatment was done at concentrations of 0.39, 0.78, 1.56, 3.12, 6.24, 12.5, 25, 50, 100, and 200 uM in duplicate on each plate. Cells were treated with compounds for 1, 24, or 72 hr. Carbonyl […] m-chloro-phenylhydrazone (CCCP) and taxol were used as positive controls for mitochondrial function and cytoskeletal stability, respectively; DMSO served as the negative control for this experiment. Cells were fixed by the direct addition of 50 uL formaldehyde in Hank's Balanced Salt Solution (HBSS) to a final concentration of 3.7%. After incubation in the fixation medium for 30 min at room temperature (293-298 K), cells were rinsed twice with HBSS and treated with cell permeabilization buffer (16 uL of 0.5% Triton X-100) for 10 min at room temperature (293-298 K) before labeling. For mitochondrial membrane potential and mitochondrial measurements, pre-fixed cells were incubated with 50 uL of MitoTracker Red CMXRos (Invitrogen) at a concentration of 250 nM for 30 min before fixation. In the remaining cases, post-fixed cells were labeled by incubation with a multiplexed mixture of primary antibodies in HBSS for 60 min at room temperature (293-298 K) to detect immunoreactivity of c-Jun (1:500), phospho-histone H3 (1:100), phospho-histone H2A.x (1:200), p53 (1:400), alpha-tubulin (1:200) and Hoechst 33342 (2 ug/mL). Cells were labeled for multiplexed imaging on two separate plates: a) Hoechst 33342, MitoTracker Red, phospho-histone H3, and alpha-tubulin, and b) Hoechst 33342, phospho-histone H2A.x, and c-Jun. A final rinse with HBSS (50 uL) was performed before analysis. The primary and secondary antibodies for the proteins were phospho-histone H3 (rabbit anti-phospho-histone H3 and FITC-donkey anti-rabbit IgG), phospho-histone H2A.x (mouse anti-phospho-histone H2A.x and FITC-donkey anti-mouse IgG), c-Jun (rabbit anti-phospho-c-Jun and Cy3-donkey anti-rabbit IgG), p53 (sheep anti-p53 and Cy5-donkey anti-sheep IgG), alpha-tubulin (mouse anti-alpha-tubulin and Cy5-donkey anti-mouse IgG). These antibodies are available as the CellCiphr HepG2 assay kit (Millipore).Digital images of each well were captured using a Cellomics ArrayScan VTI (Thermo Scientific Cellomics) (0.8 NA objective, 0.63x optical coupler, and XF-93 filter set) at 20x magnification. The images were acquired using the autofocus feature of the ArrayScan instrument, which entails the following steps. First, the camera focuses on channel 1 (Hoechst 33342), where nuclei are identified. Second, a Z offset of 1 um is used for capturing mitochondria (MitoTracker Red). […]
Consider `Nc1cc2c3c(c1)C(c1ccccc1)=N[C@@H](NC(=O)c1cccnc1)C(=O)N3CC2`, for which the compound was called inactive.

Turning to `CCNc1nc(Cl)nc(NC(C)(C)C)n1`, the compound was called inactive.

Regarding `CC(C)(C)OOC(C)(C)C`, the outcome was inactive.

Take `Nc1ccc(Cl)cc1`: the call was inactive.

Take `c1ccc(OP(Oc2ccccc2)Oc2ccccc2)cc1`: the compound was classed as inactive.

For `Cc1cccc(N)c1`, the outcome was inactive.

As to `[N-]=[N+]=[N-]`, the compound was called inactive.

Turning to `CCOS(=O)(=O)OCC`, the compound was classed as inactive.

Take `O=C(O)C1C(C(=O)O)C2(Cl)C(Cl)=C(Cl)C1(Cl)C2(Cl)Cl` (stereo not given): the outcome was inactive.

Take `CC(Cl)(Cl)C(=O)O`: the outcome was inactive.

As to `ClC(Cl)c1ccccc1`, the call was inactive.

One may read the AC50 as the concentration giving half of the maximal activity seen. Turning to `O=P(Oc1ccccc1)(Oc1ccccc1)Oc1ccccc1`, the half-maximal activity concentration (AC50) was 67.5 µM (active).

For the compound `CCN(CC)c1ccccc1`, the compound was called inactive.

On to `CCOC(=O)c1ccccc1C(=O)OCC`, for which the outcome was inactive.

`COCCOCCO`: the call was inactive.

In the case of `CN(C)C(=O)Cl`, the result was inactive.

For the compound `O=C(O)C(Cl)Cl`, the compound was classed as inactive.

Consider `CC(Cc1ccc(OCC(=O)O)cc1)NCC(O)c1csc(C(F)(F)F)n1` (stereo not given), for which the compound was classed as inactive.

For the compound `OCC1CO1` (stereo not given), the call was inactive.

Turning to `CCCCCCCc1ccc(O)cc1`, the compound was called inactive.

With `c1ccc2c(c1)Nc1ccccc1S2`, the call was inactive.

As for `CCCCN(CCCC)N=O`, the outcome was inactive.

Consider `CCC(C)(C)c1ccc(O)cc1`, for which the AC50 is 107 µM (active).

Consider `O=P1(N(CCCl)CCCl)NCCCO1` (stereo not given), for which the compound was classed as inactive.

`CCCCN(CCCC)SN(C)C(=O)Oc1cccc2c1OC(C)(C)C2`: the half-maximal activity concentration (AC50) is 79.2 µM (active).

As to `CCCCc1ccccc1`, the result was inactive.

As to `CCOP(=S)(OCC)SCSCC`, the call was inactive.

On to `Cc1ccc([N+](=O)[O-])cc1C`, for which the result was inactive.

As for `Nc1ccc2ccccc2c1`, the outcome was inactive.

Take `CC(C)(C)c1ccc(O)cc1`: the compound was classed as inactive.

`CCC1(c2ccccc2)C(=O)N=C(O)NC1=O` (stereo not given): the outcome was inactive.

For `O=[N+]([O-])c1ccc(Cl)c(Cl)c1`, the call was inactive.

As for `Cc1ccc(O)cc1C`, the outcome was inactive.

For the compound `CCOc1ccc(C(C)(C)COCc2cccc(Oc3ccccc3)c2)cc1`, the compound was classed as inactive.

For `O=[N+]([O-])c1ccccc1`, the compound was classed as inactive.

With `CCCN(CCC)c1c([N+](=O)[O-])cc(C(C)C)cc1[N+](=O)[O-]`, the outcome was inactive.

As for `c1cc2c3c(cccc3c1)CC2`, the call was inactive.

As for `ClC1=C(Cl)C2(Cl)C3C(Cl)C(Cl)CC3C1(Cl)C2(Cl)Cl` (stereo not given), the AC50 was 65.1 µM (active).

For the compound `ClC(Cl)(Cl)c1ccccc1`, the compound was called inactive.

As to `CSC(C)(C)C=NO`, the outcome was inactive.
